Results from the supplement of paper PMC6522484.
± gives the standard deviation of the averaged measurements.

Columns and labels:
DLD1 [1] = test: cell viability (CellTiter-Glo) relative to plate median (fraction of plate median); higher = more viable cells; details: 5 µM; treatment time 24 h; reporter: 7TFP
Outline: (§1)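 Luminescence, normalised well by well to the plate median, is tabulated as a mean of independent replicates. There were two replicates, run on colorectal cancer lines stably transduced with lentiviral TCF/Wnt firefly luciferase reporters and dosed with library compounds at a final 5 µM for 24 h. Readouts were firefly luciferase or CellTiterGlo on parallel plates.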

HCT116 = test: as above; details: 5 µM; treatment time 24 h; reporter: TCF4/Wnt
Outline: as §1

SW480 [2] = test: as above; details: 5 µM; treatment time 24 h; reporter: 7TFP
Outline: as §1

DLD1 [3] = test: TCF/Wnt firefly luciferase reporter signal relative to plate median (fraction of plate median); higher = higher Wnt reporter signal; details: 5 µM; treatment time 24 h; reporter: 7TFP
Outline: as §1

SW480 [4] = test: as above; details: 5 µM; treatment time 24 h; reporter: 7TFP
Outline: as §1

Structure (SMILES) | cell viability (DLD1 [1]) | cell viability (HCT116) | cell viability (SW480 [2]) | TCF/Wnt firefly luciferase reporter signal (DLD1 [3]) | TCF/Wnt firefly luciferase reporter signal (SW480 [4])
CC1(C)CC2C1CC[C@]1(C)CCC3C(C(=O)O)CC(=O)O[C@@]32C1 (stereo not given in full) [3-HYDROXY-4-(SUCCIN-2-YL)-CARYOLANE delta-LACTONE] | 1.01 ± 0.088 | 0.9705 ± 0.00071 | 0.962 ± 0.035 | 1.07 ± 0.085 | 0.986 ± 0.021
CC1=C(CCC(=O)O)c2cc3nc(cc4[nH]c(cc5[nH]c(cc1n2)c(C)c5C(C)O)c(C)c4C(C)O)C(C)=C3CCC(=O)O (stereo not given) | 1.01 ± 0.015 | 0.909 ± 0.11 | 0.964 ± 0.0099 | 1.01 ± 0.13 | 1.02 ± 0.16
CC(=O)NCCc1ccccc1 [N-Acetyl-phenylethylamine] | 1.04 ± 0.014 | 1.01 ± 0.12 | 1.02 ± 0.072 | 1.03 ± 0.028 | 1.02 ± 0.079
CCCCC1=NC2(CCCC2)C(=O)N1Cc1ccc(-c2ccccc2-c2nnn[nH]2)cc1 | 0.897 ± 0.099 | 0.939 ± 0.016 | 1 ± 0.083 | 1.01 ± 0.048 | 0.811 ± 0.22
C=CCc1ccc(O)c(OC)c1 | 0.978 ± 0.013 | 1.07 ± 0.16 | 0.943 ± 0.063 | 1.06 ± 0.12 | 1.09 ± 0.078
COC(=O)C[C@H]1C(C)(C)C2(O)OC34CC2C(=O)[C@]1(C)C3CC[C@]1(C)C4=CC(=O)O[C@H]1c1ccoc1 (stereo partly drawn) [8beta-HYDROXYCARAPIN, 3,8-HEMIACETAL] | 1.02 ± 0.014 | 1.07 ± 0.11 | 0.9895 ± 0.0092 | 0.866 ± 0.067 | 0.816 ± 0.019
Nc1nccs1 | 0.985 ± 0.079 | 1 ± 0.14 | 1.02 ± 0.033 | 1.06 ± 0.13 | 0.986 ± 0.021
CN1CCN(C2=Nc3ccccc3Oc3ccc(Cl)cc32)CC1 | 0.901 ± 0.22 | 0.971 ± 0.055 | 0.927 ± 0.0028 | 0.898 ± 0.21 | 0.89 ± 0.12
Cc1cn[nH]c1 | 0.959 ± 0.021 | 0.939 ± 0.018 | 1.01 ± 0.021 | 0.768 | 0.892 ± 0.11
CCCc1cc(OC)c2c(c1)OCO2 | 0.961 ± 0.11 | 0.939 ± 0.014 | 0.976 ± 0.049 | 0.958 ± 0.034 | 0.964 ± 0.065
CC1(O)CC2C(CC1O)C2(C)C (stereo not given) | 0.946 ± 0.051 | 0.998 ± 0.06 | 0.953 ± 0.011 | 0.91 ± 0.12 | 0.848 ± 0.16
Oc1cccc2nc3c(O)cccc3nc12 [1,6-Phenazinediol] | 1.12 ± 0.014 | 0.992 ± 0.069 | 1.01 | 1.12 ± 0.042 | 1.12 ± 0.12
O=C(O)c1cccnc1 | 1.05 ± 0.042 | 1.01 ± 0.11 | 1.06 ± 0.05 | 0.969 ± 0.039 | 0.976 ± 0.062
CCOC(=O)[C@H](CCc1ccccc1)N[C@@H](C)C(=O)N1[C@H](C(=O)O)C[C@H]2CCCC[C@@H]21 | 0.923 ± 0.14 | 1.02 ± 0.068 | 0.98 ± 0.026 | 0.912 ± 0.052 | 0.974 ± 0.093
